From PubChem BioAssay AID1159580 (chemical genetic matrix, 2015)
Where “and” joins values, the source holds several entries; their conditions need not be identical. Equal values may be shown once. Among all 5,500 compounds or so, about 2,000 (36%) were called active. Inconclusive results (about 18%) are left out. Rule as the data show it: active = normalized growth mostly below about 0.91 (no sharp cut-off); inconclusive = no clear call, values can overlap the other calls; inactive = mostly above about 0.92. Some of the results follow.

Assay: chemical genetic growth profiling, strain panel (AID 1159580);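 also: tested at 20 µM; growth read once vehicle control cultures reached saturation at 30 °C; 1 = growth at the plate median or of vehicle wells; lower values mean less growth of the strain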
Settings: S. cerevisiae deletion strains, growth OD

Measured: normalized growth

CCC(=O)c1c(O)cc(O)cc1O
inactive: locus YAL013W, strain DEP1, hits give low values 1.01 | locus YAL021C, strain ccr4, hits give low values 0.953 | locus YAL026C, strain drs2, hits give low values 0.975 | locus YAL030W, strain snc1, hits give low values 0.983 | locus YBL061C, strain skt5, hits give low values 0.98 | locus YBR009C, strain hhf1, hits give low values 1.03 | locus YBR021W, strain FUR4, hits give low values 1.03 | locus YBR023C, strain chs3, hits give low values 0.994 | locus YBR171W, strain sec66, hits give low values 0.979 | locus YBR229C, strain ROT2, hits give low values 0.994 | locus YBR231C, strain swc5, hits give low values 0.987 | locus YBR279W, strain paf1, hits give low values 0.992 | locus YCL011C, strain gbp2, hits give low values 0.989 | locus YCL016C, strain dcc1, hits give low values 0.974 | locus YCL029C, strain bik1, hits give low values 0.982 | locus YCL069W, strain vba3, hits give low values 0.992 | locus YCR088W, strain abp1, hits give low values 0.991 | locus YDL005C, strain med2, hits give low values 0.977 | locus YDL035C, strain GPR1, hits give low values 1.01 | locus YDL040C, strain nat1, hits give low values 0.99 | locus YDL074C, strain BRE1, hits give low values 1 | locus YDL101C, strain DUN1, hits give low values 1.01 | locus YDL134C, strain PPH21, hits give low values 1.01 | locus YDL185W, strain tfp1, hits give low values 0.972 | locus YDL192W, strain arf1, hits give low values 0.981 | locus YDR001C, strain nth1, hits give low values 0.987 | locus YDR069C, strain doa4, hits give low values 0.983 | locus YDR101C, strain arx1, hits give low values 0.975 | locus YDR137W, strain rgp1, hits give low values 0.968 | locus YDR150W, strain NUM1, hits give low values 1 | locus YDR159W, strain sac3, hits give low values 0.995 | locus YDR162C, strain NBP2, hits give low values 1 | locus YDR195W, strain ref2 0.955 | locus YDR297W, strain sur2, hits give low values 0.982 | locus YDR318W, strain mcm21, hits give low values 0.977 | locus YDR334W, strain swr1, hits give low values 0.979 | locus YDR335W, strain msn5, hits give low values 0.986 | locus YDR388W, hits give low values 0.981 | locus YDR392W, strain spt3, hits give low values 0.968 | locus YDR502C, strain sam2, hits give low values 0.979 | locus YEL003W, strain gim4, hits give low values 0.99 | locus YEL037C, strain rad23, hits give low values 0.982 | locus YEL061C, strain CIN8 (second series), hits give low values 0.992 | locus YEL061C, strain CIN8, hits give low values 1 | locus YER015W, strain faa2, hits give low values 0.991 | locus YER016W, strain bim1, hits give low values 0.968 | locus YER110C, hits give low values 0.979 | locus YER111C, strain swi4, hits give low values 1 | locus YER155C, strain BEM2 (second series), hits give low values 0.983 | locus YER155C, strain BEM2, hits give low values 0.989 | locus YER167W, strain BCK2, hits give low values 1.01 | locus YFR010W, strain ubp6, hits give low values 0.998 | locus YGL078C, strain dbp3, hits give low values 0.975 | locus YGL086W, strain mad1, hits give low values 0.995 | locus YGL167C, strain pmr1, hits give low values 0.974 | locus YGL173C, strain kem1, hits give low values 1.01 | locus YGL227W, strain vid30, hits give low values 0.993 | locus YGL240W, strain doc1, hits give low values 1 | locus YGL248W, strain PDE1, hits give low values 1.01 | locus YGL253W, strain hxk2, hits give low values 0.986 | locus YGR078C, strain PAC10, hits give low values 1.01 | locus YGR135W, strain pre9, hits give low values 0.985 | locus YGR229C, strain SMI1, hits give low values 0.992 | locus YGR252W, strain gcn5, hits give low values 0.921 | locus YHR013C, strain ard1, hits give low values 0.938 | locus YHR027C, strain rpn1, hits give low values 1.01 | locus YHR030C, strain SLT2, hits give low values 1.01 | locus YHR079C, strain IRE1 (second series), hits give low values 0.978 | locus YHR079C, strain IRE1, hits give low values 1.03 | locus YHR094C, strain hxt1, hits give low values 0.983 | locus YHR129C, strain ARP1, hits give low values 0.999 | locus YHR142W, strain chs7, hits give low values 0.989 | locus YHR200W, strain rpn10, hits give low values 0.972 | locus YIL066C, strain RNR3, hits give low values 1.01 | locus YIL073C, strain SPO22, hits give low values 1.07 | locus YIL125W, strain kgd1, hits give low values 0.984 | locus YIR030C, strain dcg1, hits give low values 0.979 | locus YJL092W, strain hpr5, hits give low values 0.987 | locus YJL095W, strain BCK1 (second series), hits give low values 0.995 | locus YJL095W, strain BCK1, hits give low values 1 and 1.02 | locus YJL115W, strain asf1, hits give low values 0.996 | locus YJL129C, strain trk1, hits give low values 0.996 | locus YJL134W, strain LCB3, hits give low values 0.999 | locus YJL154C, strain vps35, hits give low values 0.975 | locus YJL164C, strain tpk1, hits give low values 0.993 | locus YJL166W, strain qcr8, hits give low values 0.991 | locus YJL168C, strain set2, hits give low values 0.979 | locus YJL187C, strain SWE1 (second series), hits give low values 1.01 | locus YJR043C, strain POL32, hits give low values 1.01 | locus YJR066W, strain TOR1, hits give low values 0.97 | locus YJR075W, strain HOC1, hits give low values 1.01
